These results are taken from PubChem BioAssay AID2685 (National Center for Advancing Translational Sciences (NCATS), 2010).

Molecules are shown by their SMILES. In all, about 320,000 compounds went through this assay and about 2,100 (0.66%) were called active. Not shown: some 53% with an inconclusive outcome. Calls follow the shape of the dose curve; as a rule, active = well fitted inhibition curve with a large enough effect in the signal ratio, with a control signal flat (not every such curve was filed as active); inconclusive = small, poorly fitted or top-dose-only effect, or effect the other way, or a change in a side signal; inactive = flat fitted curve, though single readings scatter; the % refers to the signal ratio. Many of the other results were omitted from the sample, so actives are more common in it than they were.
Potency is read from the fitted curve at half-maximal effect.

A short description of the assay: qHTS Assay for Lipid Storage Modulators in Drosophila S3 Cells.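 As to cell number change: cells counted by Cell Tracker Red CMTPX staining in the red channel.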 The note with it: BODIPY lipid droplet fluorescence, 18-24 h, cells fed with added oleic acid; cell number change: measured here: cell count max response; series mostly up to 46.1 µM. The essentials: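 Drosophila S3 cells got compounds at several concentrations plus oleic acid (400 uM solution). Laser-scanning cytometry with 488 nm excitation read lipid droplets at 500-530 nm and cells at 575-640 nm. Percent activity was relative to 20 uM Triacsin C.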
(In general: Quantitative high-throughput screening tests each substance at several concentrations.)
With `CCOc1ccc(-n2c(SCC(=O)NCc3ccco3)nnc2-c2c[nH]c3ccccc23)cc1`, the Potency result is “inactive”.
The same measure, in the same setting: the result for `Cc1nn(CCCC(=O)NCc2ccco2)c(=O)c2nn(-c3ccccc3)c(C)c12` reads “inactive”.
Turning to `COc1ccccc1C(=O)Nc1ccc2[nH]ncc2c1`, the Potency result is “inactive” and the cell number change is 0.824%.
For `Cc1ccc2oc(C(=O)N3CCC(C(N)=O)(N4CCCCC4)CC3)c(C)c2c1`, in that order: 18.4 µM (active) and -4.2%.
For `Cc1ccc(-n2nc3c(c2NC(=O)C2CCCC2)CS(=O)(=O)C3)cc1`, in that order: “inactive” and -12.8%.
Consider `COc1ccc(CCN(C)C(=O)c2cc(-c3ccccc3)nc3ccccc23)cc1OC`, for which the Potency result is “inactive” and the cell number change is -2.7%.
For `COc1ccc(NC(=O)Nc2ccc(OC)cc2)cc1`, in that order: “inactive” and -101%.
For the compound `CCOC(=O)c1sc2nc(C)nc(SCC(=O)NC(C)CCc3ccccc3)c2c1C` (stereo not drawn), the Potency result is “inactive”.
The same measure, in the same setting: as for `Cc1ccc(OCc2ccc(-c3ccccc3)cc2)c([N+](=O)[O-])n1`, the entry is “inactive”.
Consider `Cc1cc(N2CCN(S(=O)(=O)Cc3ccccc3)CC2)n2ncnc2n1`, for which the Potency entry was “inactive”.
For `COc1cc2ccccc2cc1C(=O)NC(=S)Nc1ccc(C(=O)O)cc1`, the Potency is 18.4 µM (active) and the cell number change was -28.9%.
For `CCOc1ccc(/C=N/n2nnnc2N)cc1O`, in that order: “inactive” and 23.4%.
Consider `CCN(c1ccccc1)S(=O)(=O)c1cc([N+](=O)[O-])ccc1N`, for which the Potency result was “inactive” and the cell number change was 7.82%.
Consider `Cc1ccc(S(=O)(=O)CC(=O)Nc2nc(C(C)(C)C)cs2)cc1`, for which the Potency result is “inactive” and the cell number change is 18.4%.
For `O=C(Nc1cccc(-n2cnnn2)c1)c1cccs1`, in that order: “inactive” and -3.63%.
With `COc1ccccc1C(=O)N1CCN(Cc2nc(CC3CC3)no2)CC1`, the Potency entry is “inactive” and the cell number change was 10.8%.
On to `Cc1ccccc1OCC(=O)OCC(=O)N1CCCc2ccccc21`, for which the Potency entry is “inactive”.
Take `Cc1cc2ncn(-c3ncnc4sc5c(c34)CCCC5)c2cc1C`: the Potency result is “inactive” and the cell number change amounted to 8.27%.
For `CCOC(=O)c1ccc(NC(=O)c2nc[nH]c2C(=O)N[C@@H](Cc2ccccc2)C(=O)OC(C)(C)C)cc1`, in that order: 18.4 µM (active) and -20.1%.
For `COc1ccc(NC(=O)COC(=O)c2c3c(nc4ccccc24)CCCC3)cc1`, in that order: “inactive” and -10.5%.
For `COc1ccccc1NC(=O)c1ccc(NC(=O)CSc2ncn[nH]2)cc1`, in that order: “inactive” and -3.32%.
With `COc1ccccc1NC(=O)Cc1cccc2ccccc12`, the Potency entry is “inactive” and the cell number change was -14.6%.
For `Cc1cc(=O)[nH]c(SCC(=O)c2ccc3c(c2)NC(=O)CO3)n1`, in that order: “inactive” and 4.71%.
For `COc1ccc(C=O)cc1Cn1ccnc1C`, in that order: “inactive” and -21.5%.
For `COc1cc(/C=C2\CC/C(=C\c3ccc(OCCO)c(OC)c3)C2=O)ccc1OCCO`, in that order: 16.4 µM (active) and 11.6%.
Turning to `Brc1ccc(-n2cccc2/C=N/n2cnnc2)cc1`, the Potency result is “inactive”.
On to `O=C(CN1CCC(NC(=O)c2ccccc2F)CC1)NCc1ccc(F)cc1`, for which the Potency is 20.6 µM (active) and the cell number change was -14.5%.
For `COc1cccc(CC(=O)N(CCC2=CCCCC2)c2c(N)n(Cc3ccccc3)c(=O)[nH]c2=O)c1`, in that order: “inactive” and -11.8%.
Turning to `Cc1ccc(S(=O)(=O)N(C)c2ccc(C(=O)NCC(c3ccco3)N(C)C)cc2)cc1` (stereo not drawn), the Potency is 1.64 µM (active) and the cell number change came out at -16.7%.
For `Cc1cc(C)cc(NC(=O)CSc2ncc(S(=O)(=O)c3ccccc3)c(=O)[nH]2)c1`, in that order: “inactive” and 4.62%.
For `COc1cc2c(cc1NC(=O)c1ccc(C(C)(C)C)cc1)CCCC2`, in that order: 16.4 µM (active) and -19.1%.
For `Cn1c2ccccc2c2nnc(SCC(=O)NC3CCCC3)nc21`, in that order: “inactive” and -23.7%.
Regarding `O=C(O)c1cccc2c1C(=O)c1ccc(-c3ccc(F)cc3F)cc1S2(=O)=O`, the Potency result is “inactive” and the cell number change is 1.93%.
For `COc1ccc(CC(=O)N/N=C(\C)CC(=O)Nc2ccc3c(c2)OCCO3)cc1OC`, in that order: “inactive” and -9.52%.
For `Cn1c2ccccc2c(=O)c2c(=O)n(-c3ccccc3)c(-c3ccc(C(C)(C)C)cc3)nc21`, in that order: “inactive” and 8.74%.
Turning to `Cc1ccc(-n2c(C)nnc2SCC(=O)N2CCc3ccccc3C2)cc1`, the Potency result was “inactive” and the cell number change was found to be -10.8%.
For `COC(=O)c1cccc(C23CC4(C2)[C@H](CN(Cc2cccnc2)[C@@H]4c2ccccc2)C3c2ccc(Cl)nc2)c1` (stereo partly drawn), in that order: “inactive” and 17.9%.
For `N#C/C(=C\c1ccc(-c2ccccc2)cc1)c1nc(-c2ccco2)cs1`, in that order: “inactive” and 1.16%.
For `CCc1cc(C(=O)OC)c(NC(=O)CC2Nc3cc(C)c(C)cc3NC2=O)s1` (stereo not drawn), in that order: “inactive” and -3.56%.
Regarding `CCOc1ccc(S(=O)(=O)N2CCC(C(=O)N3CCN(c4ccccc4)CC3)CC2)cc1`, the Potency result was “inactive” and the cell number change turned out to be -5.41%.
For `Cn1c(=O)c(C(=O)NNC(=O)c2ccccc2Br)c(O)c2ccccc21`, in that order: “inactive” and 7.83%.
As to `CCC(C)Oc1nc2c(c(=O)n(C)c(=O)n2C)n1C` (stereo not drawn), the Potency entry is “inactive” and the cell number change was 14.8%.
`CNc1oc(-c2ccc(F)cc2)nc1S(=O)(=O)c1ccccc1`: the Potency result was “inactive” and the cell number change was 11.1%.
On to `O=[N+]([O-])c1cccc(-c2nc(-c3ccccc3)c(-c3cccs3)[nH]2)c1`, for which the Potency entry is “inactive” and the cell number change is -14.7%.
For the compound `Cc1cc(C)nc(NS(=O)(=O)c2ccc(NC(=O)CN3C(=O)c4ccccc4C3=O)cc2)n1`, the Potency is 6.51 µM (active) and the cell number change was found to be -6.03%.
On to `O=c1cc(CO)oc(C(Nc2ccccn2)c2ccccc2Cl)c1O` (stereo not drawn), for which the Potency entry was “inactive” and the cell number change was -7.74%.
Turning to `Cc1ccc(S(=O)(=O)Nc2c(O)c3ccccc3oc2=O)cc1C`, the Potency result was “inactive” and the cell number change was 6.35%.
For `COc1nn(-c2ccccc2)c(=O)c(Cl)c1Cl`, in that order: 11.6 µM (active) and -20%.
For `Cn1c(SCc2ccccc2Cl)nc2c1c(=O)[nH]c(=O)n2C`, the Potency result is “inactive” and the cell number change worked out at 3.04%.
For `CCOC(=O)N1CCN(CC(=O)N2c3ccccc3Sc3ccccc32)CC1`, in that order: “inactive” and -12.6%.
`COc1ccc(-c2nc(CCNC(=O)c3ccc(Br)o3)cs2)cc1`: the Potency result is “inactive” and the cell number change was determined as 29.2%.
For `Cn1c(Sc2ccc(C(=O)O)cc2[N+](=O)[O-])nnc1-c1ccccc1`, in that order: “inactive” and 9.56%.
For `O=C1NCCn2ccc(=O)cc21`, in that order: “inactive” and 4.17%.
`COc1ccc(CCNS(=O)(=O)c2ccc(Br)cc2)cc1OC`: the Potency entry was “inactive” and the cell number change was determined as -6.93%.
For `Cc1cc(N2CCCCC2)nc2c(C)cccc12`, in that order: “inactive” and 3.12%.
For `CC(=O)c1ccc(NC(=O)/C(=C\c2cccs2)NC(=O)c2ccco2)cc1`, in that order: “inactive” and 17%.
For `CCC(C)NCCCOc1cc(Cl)ccc1Cl` (stereo not drawn), in that order: “inactive” and 12.7%.
With `CCC(CC)NC(=O)C1CC(=O)N(CCc2ccc(F)cc2)C1` (stereo not drawn), the Potency result is “inactive”.
For the compound `O=C(NCc1ccccn1)C1CCN(S(=O)(=O)c2cnc[nH]2)CC1`, the Potency result is “inactive” and the cell number change was -2.16%.
For `O=C(CSc1nc2ccccc2[nH]1)N1CCCCC1`, in that order: “inactive” and 1.09%.
Consider `O=C1CN(S(=O)(=O)c2ccccc2)CCN1S(=O)(=O)c1ccccc1`, for which the Potency entry is “inactive” and the cell number change was -1.6%.
For `CCS(=O)(=O)CCSc1nc(C)cc(C)c1C#N`, in that order: “inactive” and 5.68%.
For `Cc1nc(C(C)NC(=O)CCc2nnc(-c3ccsc3)o2)cs1` (stereo not drawn), in that order: “inactive” and -5.47%.
As to `CCN1CCCC1CNCc1ccccc1OCc1ccc(F)cc1` (stereo not drawn), the Potency entry is “inactive” and the cell number change is 13.4%.
For `Cc1cc(NC(=O)CN2C(=O)NC3(CCC(C)CC3)C2=O)no1` (stereo not drawn), in that order: “inactive” and 5.62%.
For `COc1ccc(-c2csc(NC(=O)c3cccc(N4C(=O)CCC4=O)c3)n2)cc1C`, in that order: “inactive” and -26.1%.
With `CCOc1cc(-c2ccc3c(c2)OCO3)cc(=O)c2c(C)oc(C)c12`, the Potency result was “inactive” and the cell number change was -26.2%.
For `CC1=[N+](CC(=O)NC(C)(C)C)CCc2ccccc21`, in that order: “inactive” and -0.377%.
For `Cc1cc2ccccn2c1C(C[N+](=O)[O-])c1ccc(N(C)C)cc1` (stereo not drawn), in that order: “inactive” and 12.9%.
For the compound `Cc1c(CNCCc2ccc(Cl)cc2)c(C(=O)O)c(C)n1Cc1ccccc1`, the Potency result is “inactive”.
Turning to `CCCCOc1ccc(C(O)(CCN2CCOCC2)c2ccccc2)cc1` (stereo not drawn), the Potency entry is “inactive” and the cell number change is -14.2%.
For `COc1ccc(N2CCN(c3nc4ccccn4c(=O)c3C=O)CC2)cc1`, in that order: 4.61 µM (active) and 25.2%.
In the case of `CSc1ccc(NC(=O)N2CCN(c3nc4ccccc4s3)CC2)cc1`, the Potency result is “inactive”.
Take `Cc1cc(-c2ccc(C)c(S(=O)(=O)NCCC(C)N3CCCCCC3)c2)on1` (stereo not drawn): the Potency entry is “inactive” and the cell number change is 3.3%.
For `Cc1nc(S(=O)(=O)N2CCN(C3c4ccccc4-c4ccccc43)CC2)cn1C`, in that order: “inactive” and 19.2%.
For `FC(F)(F)c1ccccc1-n1c(CN2CCCCC2)n[nH]c1=S`, in that order: “inactive” and -9.97%.
As for `CC1NC2(C(=O)N(Cc3ccccc3)c3ccccc32)C2C(=O)N(c3ccccc3)C(=O)C12` (stereo not drawn), the Potency result is “inactive”.
Consider `COc1ccc(S(=O)(=O)N2CCc3ccccc3C2)cc1`, for which the Potency entry was “inactive” and the cell number change is 4.92%.
For `COc1ccccc1NS(=O)(=O)c1ccc2nc(CCl)[nH]c2c1`, in that order: 0.259 µM (active) and -11.7%.
Consider `COc1cccc(C(=O)Nc2nnc(S(=O)(=O)N3CCCC3)s2)c1`, for which the Potency is 4.11 µM (active) and the cell number change is -14.5%.
As to `Fc1cccc(NC(=S)N2CCc3ccccc32)c1`, the Potency entry is “inactive” and the cell number change was -4.05%.
For `Oc1ccc(-c2csc(-c3cccnc3)n2)cc1O`, in that order: “inactive” and -16.9%.
For `COc1ccc(NC(=O)c2cc3n(n2)C(C(F)(F)F)CC(c2ccc4c(c2)OCO4)N3)cc1OC` (stereo not drawn), in that order: 16.4 µM (active) and -18.2%.
For `O=C(CCC(=O)N(CC(=O)NC1CCCCC1)Cc1cccs1)Nc1nccs1`, in that order: “inactive” and -2.3%.
For `Cc1cc(OCC(=O)Nc2ccccn2)c2c(C)c(C)c(=O)oc2c1`, the Potency was 7.31 µM (active) and the cell number change was -10.4%.
For `CCn1ncc(-c2csc(N)n2)c1C`, in that order: “inactive” and 9.82%.
Consider `O=C(NC(=S)NNC(=O)c1ccco1)c1ccc(F)cc1`, for which the Potency is 18.4 µM (active) and the cell number change worked out at 4.58%.
Regarding `O=C(NCC1CCCO1)c1ccc2c(c1)C(=O)N(c1cccc([N+](=O)[O-])c1)C2=O` (stereo not drawn), the Potency was 0.82 µM (active) and the cell number change worked out at -9.52%.
For the compound `O=C(Nc1ccc(S(=O)(=O)N2CCCCC2)cc1)c1ccc(CN2CCc3ccccc3C2)cc1`, the Potency was 18.4 µM (active) and the cell number change was -10.9%.
On to `Cc1cc(F)c(F)c(C(=O)N2C(C)CCCC2C)c1Cl` (stereo not drawn), for which the Potency result was “inactive” and the cell number change was 0.056%.
Take `CC(C)NCCOCCSc1ccc(Cl)cc1`: the Potency is 20.6 µM (active) and the cell number change is -7.67%.
For `Cn1nc(-c2ccc(C(=O)NCCO)cc2)c2ccccc2c1=O`, in that order: “inactive” and -4.78%.
